Measured values reported in PMC7819943, “Rice protein-binding microarrays: a tool to detect cis-acting elements near promoter regions in rice”.
Whole data set: some 39,000 sequences, median “fluorescence intensity (a.u.)” near 4,300, cut for the highest 2% near 39,000. Many of the other results were omitted from the sample, so the highest values are more common in it than they were.

molecular target: T1, OsSMF1 (Oryza sativa, UniProt Q6ZLB0 1-436); test: protein-binding microarray (RPBM); PBS, 2% BSA, 51.3 ng/ul salmon testes DNA, 50 uM zinc acetate, 200 nM TF, 25 C, 1 h; high values mean tight binding; conditions: protein: recombinant; tags: N-terminal polyhistidine and DsRed monomer fusion (pET32a); chain copies: 2; label: CyDye5-dUTP incorporated in the synthesized complementary strand; 3' TTTTT single-stranded linker to array surface; dsDNA, one strand shown
T1 sequence: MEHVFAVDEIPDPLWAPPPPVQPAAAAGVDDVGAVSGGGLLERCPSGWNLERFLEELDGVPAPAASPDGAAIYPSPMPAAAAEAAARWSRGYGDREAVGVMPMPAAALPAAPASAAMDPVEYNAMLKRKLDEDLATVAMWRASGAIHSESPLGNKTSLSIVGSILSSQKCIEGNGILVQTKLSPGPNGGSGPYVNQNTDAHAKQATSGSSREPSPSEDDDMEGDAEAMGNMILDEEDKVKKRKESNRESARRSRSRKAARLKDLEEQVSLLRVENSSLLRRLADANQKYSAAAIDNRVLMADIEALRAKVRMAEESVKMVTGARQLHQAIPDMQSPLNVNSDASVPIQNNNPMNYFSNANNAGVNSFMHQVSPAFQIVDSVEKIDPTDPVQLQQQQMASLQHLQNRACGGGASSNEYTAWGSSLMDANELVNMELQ
Summary of the method: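 An Axon 4000B scanner gave the binding signal as per-feature fluorescence intensity in arbitrary units. This followed washing of a custom Agilent array that had been incubated for 1 h at 25 °C with 200 nM protein in PBS, 2% BSA, salmon testes DNA and 50 µM zinc acetate. The proteins were transcription factors fused at the N-terminus to polyhistidine and DsRed, expressed in E. coli BL21-CodonPlus and purified on Ni–NTA.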

Compared with “GCTTGCGCCAAAACCAAACATAGAGCAGCAATAGAGAGGACGGAGTCACCTAGTGCAG”, “TTATCTCCAATTTAAGCAACCAGAGGAATATATATGCTTGCGGAGTCACCTAGTGCAG” is higher in binding signal: 3610 fluorescence intensity (a.u.) for the first, 53500 fluorescence intensity (a.u.) for the second.

Compared with “TTTATCAAATATTTTGTTCCAAAGCTTACATAAGCATATGCGGAGTCACCTAGTGCAG”, “CCAAGCAAGCATACAGAGAGCAATAAAAGTATAAAACACACGGAGTCACCTAGTGCAG” is higher in binding signal: 3320 fluorescence intensity (a.u.) for the first, 4950 fluorescence intensity (a.u.) for the second.

Going from “AGTGCTTTATCACACAGAATCAATACCCAAGAAGCATATGCGGAGTCACCTAGTGCAG” to “TGATTGTTTAACCAAAATATATGCAATTGACTAAGCAAAACGGAGTCACCTAGTGCAG”, the binding signal falls from 41000 fluorescence intensity (a.u.) to 3220 fluorescence intensity (a.u.).

Compared with “CAACCAAGCAAGCGGCAGCAGAGCGCGAGTCATGCGACCCCGGAGTCACCTAGTGCAG”, “CACGCGCCGGTGCCTTGCGCCGTCACCGTGCCAGCCCAGCCGGAGTCACCTAGTGCAG” is higher in binding signal: 3180 fluorescence intensity (a.u.) for the first, 5670 fluorescence intensity (a.u.) for the second.

Compared with “GCGTGGCCACATCAGCCTCCTCTCTCCCTTCCTCATCTCTCGGAGTCACCTAGTGCAG”, “CTCCAGGAGGGGTGGAGTTGGAGCTGGAGCTGTGACAAACCGGAGTCACCTAGTGCAG” is lower in binding signal: 14700 fluorescence intensity (a.u.) for the first, 12800 fluorescence intensity (a.u.) for the second.

Compared with “AGGAGGGGTGGAGCTGGAGCTGGAGCTGTGCCAAACAGGCCGGAGTCACCTAGTGCAG”, “AGGAGGGTGGAGCTGTGCCAAACAGACCCTAAGTGTTTTCCGGAGTCACCTAGTGCAG” is higher in binding signal: 3190 fluorescence intensity (a.u.) for the first, 62100 fluorescence intensity (a.u.) for the second.

Going from “TTCTTTCATCAATTACTAGGCCTAGATGGGTAATTTTGGTCGGAGTCACCTAGTGCAG” to “ATCTTGCCGAAGTTGTTGGTGACGAAGTCGAGGCTGCCGACGGAGTCACCTAGTGCAG”, the binding signal falls from 3200 fluorescence intensity (a.u.) to 3180 fluorescence intensity (a.u.).

Compared with “AAAGTCAATATAGGAATACAATTTAGAAGTAACTTAAATTCGGAGTCACCTAGTGCAG”, “TTAGGCCAAGTATGGGGTTGGGGCTATGGAGGAGAAGGGCCGGAGTCACCTAGTGCAG” is lower in binding signal: 25600 fluorescence intensity (a.u.) for the first, 3320 fluorescence intensity (a.u.) for the second.

First: TACTTAGTAGCTAGGAGCTATATTGGTTGGAAAGGAGCGCCGGAGTCACCTAGTGCAG
Second: CTTAGCCGGCTATACGCGGCTACGTTGGCTGACTTGGTAGCGGAGTCACCTAGTGCAG
The binding signal of the first is higher: 51200 fluorescence intensity (a.u.) for the first, 4170 fluorescence intensity (a.u.) for the second.

Going from “CGCAGCACGCACGCACGCAGACACGCCCACGCGTTGCGGCCGGAGTCACCTAGTGCAG” to “CCGCGCCGTCCCTCCTGACGCGGCGTCTCGCCGCCGCCGCCGGAGTCACCTAGTGCAG”, the binding signal rises from 3550 fluorescence intensity (a.u.) to 3780 fluorescence intensity (a.u.).

Going from “TCCCGATCGACGCGTGCATGGCGGCGAGCCTTCTGTCCCACGGAGTCACCTAGTGCAG” to “CCTTCCAACATGTTTATTATGCATGAGATGTGTGCAACGACGGAGTCACCTAGTGCAG”, the binding signal rises from 3330 fluorescence intensity (a.u.) to 3360 fluorescence intensity (a.u.).

First: TTCAACGGCGCGTGCCGACGTGGCCGCTGCGGCGTGCGTGCGGAGTCACCTAGTGCAG
Second: CATTCAACGCTCGCGTGCGTGCAGTGCCGTGTGTGGACCGCGGAGTCACCTAGTGCAG
The binding signal of the first is lower: 10300 fluorescence intensity (a.u.) for the first, 54900 fluorescence intensity (a.u.) for the second.

Compared with “AGAGGGACGTCGACGCGTGGTGCCGTGGTGGTGTCGCTCGCGGAGTCACCTAGTGCAG”, “TGGCACATTCTCATCGTATTTTCTTGTTGCTCTATGTATGCGGAGTCACCTAGTGCAG” is lower in binding signal: 3400 fluorescence intensity (a.u.) for the first, 3180 fluorescence intensity (a.u.) for the second.

Going from “ACTATAATTCATGGGATTATGTGCCAGCAGTCATAATATCCGGAGTCACCTAGTGCAG” to “AAGTTCACAGTGCTGACCACGGTCAAGGTGCCACGTCATCCGGAGTCACCTAGTGCAG”, the binding signal rises from 3180 fluorescence intensity (a.u.) to 35200 fluorescence intensity (a.u.).

Going from “ACACGTGGGTCCACGTAGGCGACACGTCAATGCCACGTCACGGAGTCACCTAGTGCAG” to “CGCTACCGTGGCATGCCACGTCACCGGATGGAGCGGGTCGCGGAGTCACCTAGTGCAG”, the binding signal falls from 55900 fluorescence intensity (a.u.) to 20100 fluorescence intensity (a.u.).

First: TATTACCACGTAGGCGCCACGTGGCGCCACGTCAGCAAAACGGAGTCACCTAGTGCAG
Second: GCGTCATCATGACATGCCACGTCAGCACATGGAGCGGGTTCGGAGTCACCTAGTGCAG
The binding signal of the first is higher: 42100 fluorescence intensity (a.u.) for the first, 26100 fluorescence intensity (a.u.) for the second.

First: GAGTTAGCAGTGTTGACCACGGTCAAGGTGCCACGTCATCCGGAGTCACCTAGTGCAG
Second: GACATGTAGGACCCACGTGAGTCAATGACACGTGGGTCAGCGGAGTCACCTAGTGCAG
The binding signal of the first is higher: 43000 fluorescence intensity (a.u.) for the first, 23800 fluorescence intensity (a.u.) for the second.

Compared with “GTGCCTCCGTAGCAATGCCACGTCAGCATATGGAGCGGGTCGGAGTCACCTAGTGCAG”, “TGTGGGGTCCACGTAATGCCACGTCAGCGCAACCTAGGAACGGAGTCACCTAGTGCAG” is lower in binding signal: 44600 fluorescence intensity (a.u.) for the first, 37100 fluorescence intensity (a.u.) for the second.

Going from “TTGAGTCAGTAGTGTTGACAACGGTCAAGGTGCCACGTCACGGAGTCACCTAGTGCAG” to “ATTTTATTGGGATCAAATTACCACGTAGGCGCCACGTCAACGGAGTCACCTAGTGCAG”, the binding signal falls from 26100 fluorescence intensity (a.u.) to 20900 fluorescence intensity (a.u.).

Compared with “CAGTGACTCCTCTCCTACGTAGGCGCCACGTCAGCAAAACCGGAGTCACCTAGTGCAG”, “AGAGAGAGGGGAGAGGGGTGGAAGGGGAATATGGTAGCTGCGGAGTCACCTAGTGCAG” is lower in binding signal: 20900 fluorescence intensity (a.u.) for the first, 3330 fluorescence intensity (a.u.) for the second.

Going from “CCTCGTCGCCGCGTCACGGCGTCAGCTCGCCGCTCTAGGGCGGAGTCACCTAGTGCAG” to “GCCTCACAACCCGCATGGACACTGACATCGGCATCATCATCGGAGTCACCTAGTGCAG”, the binding signal falls from 4820 fluorescence intensity (a.u.) to 4260 fluorescence intensity (a.u.).
